Out of some 2,500 compounds screened, about 480 (19%) were called active.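 The calls were made as follows: active = mean inhibition above about 25% (limit read from the data); inactive = the rest.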 Only a sample is shown.

The inhibition is the relative decrease from the control value, in per cent.

The nature of the test: inhibitors of Wnt3a-driven luciferase in Wnt-LIGHT cells – cell-based, luminescence, single concentration, counter-screen for Gli-SUFU antagonist project, confirmation (AID 651995). Conditions: Wnt3a-driven luciferase reporter, at 6.25 µM, stronger effect = higher value.
As for `CCCCC(=O)NC(c1ccc(OC)c(OC)c1)c1ccc2cccnc2c1O` (stereo not given), the inhibition is 53.4% (active).
In the case of `Cn1c(=O)c2c(nc(NCCc3ccccc3)n2Cc2ccccc2)n(C)c1=O`, the inhibition was -9.98% (inactive).
Regarding `COc1ccc(NS(=O)(=O)c2ccc(N3CCN(CCO)CC3)c([N+](=O)[O-])c2)cc1`, the inhibition is 26.4% (active).
For `O=C(Cn1cc(C(=O)C2CC2)c2ccccc21)Nc1ccccc1Cl`, the inhibition is 26.6% (active).
As to `COc1ccc(NC(=O)[C@H](NC(=O)[C@@H]2Cc3ccccc3CN2)c2ccccc2)cc1`, the inhibition was -2.11% (inactive).
As for `CC(C)C(=O)Nc1nnc(SCC(=O)N2C(C)CCCC2C)s1` (stereo not given), the inhibition is -26.6% (inactive).
On to `CCCOc1ccc(Cc2c(Cl)nc(SC)nc2NC)cc1`, for which the inhibition was 26.9% (active).
With `CN(C)CCSc1nc(N)c2c3c(sc2n1)COC(C)(C)C3`, the inhibition is -37.2% (inactive).
As to `O=c1c2ccccc2nc2n1C(CSCc1cccc(C(F)(F)F)c1)CS2` (stereo not given), the inhibition is 24.2% (inactive).
As to `COc1ccccc1CNC(=O)C1CCN(c2nc3ccccc3o2)CC1`, the inhibition is -23.3% (inactive).
Regarding `CCC(Cc1ccccc1)NC(=O)C1CCCCC1` (stereo not given), the inhibition was -4.89% (inactive).
With `CC[n+]1c(C)n(-c2ccccc2)c2ccc(NC(C)=O)cc21`, the inhibition is 43.4% (active).
With `CC1CC2=C(CC1/C=N/NC(N)=S)C(C)(C)CCC2` (stereo not given) the figure was 21.2% (inactive).
With `CCOc1cccc(/C=N/NC(=S)NCCN2CCOCC2)c1O` the figure was -21.9% (inactive); with `C=CCOc1nc2c(c(=O)n(C)c(=O)n2C)n1Cc1ccc(Cl)cc1Cl`, -18% (inactive); with `CSc1ncccc1C(=O)Nc1nc2ccc(F)cc2s1`, 81.3% (active).
With `CC(=O)OCCC(C)C` the figure was -9.39% (inactive).
For `CNc1nnc(-c2ccco2)s1`, the inhibition was -3.08% (inactive).
With `O=C(NC1CCN(C(=S)Nc2ccc(Cl)cc2)CC1)C1CCCCC1` the figure was -1.08% (inactive); with `O=C(C[C@H]1C/C=C\C[C@@H](NC(=O)OCC2c3ccccc3-c3ccccc32)C(=O)O[C@@H](c2ccccc2)CNC1=O)N[C@H](CO)Cc1ccccc1`, -44.6% (inactive); with `CC1(C)CC2CC(C)(CN2c2ncnc3ccc(Br)cc23)C1` (stereo not given), 19% (inactive).
`COc1ccc(OC)c(Cc2cnc3nc(N)nc(N)c3c2C)c1`: the inhibition is 14.4% (inactive).
The result for `CC(=O)Nc1ccc(NC(=O)c2ccc3c(c2)C(=O)N(c2ccccc2C)C3=O)cc1` reads 3.62% (inactive); that for `Cc1ccc(O)c(NC(=O)COc2cc(C)ccc2C)c1`, -3.69% (inactive).
Take `Cc1cc2[nH]ncc2cc1NC(=S)NC(=O)c1ccccc1`: the inhibition was -34.9% (inactive).

For the origin of these results see PubChem BioAssay AID651995 (Sanford-Burnham Center for Chemical Genomics, 2013).
